Sampled rows, rich in hits. Any-hit rate of the full collection: about 3.4%.
HIF-2a block: HIF-2a reporter inhibitors, primary screen, luminescence, 786-0 RCC cells; 786-0 RCC cells HIF-2a reporter, luciferase luminescence, overnight; inhibition, % at 18.8 µM; actives 0.72% (n = 360,000);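 active means inhibition of the luminescence signal of 40% or more relative to plate controls, in a single-dose primary screen at 18.75 µM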
MITF TRPM1 inh: inhibitors of MITF-dependent TRPM1 promoter reporter, primary screen, cell-based, SK-MEL-5, single point, luciferase; SK-MEL-5 TRPM1 promoter luciferase, 24 h; inhibition, % at 12.5 µM; actives 0.83% (n = 330,000);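 active means mean inhibition across replicates of 60% or more, whatever share of single replicates reaches that level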
TWEAK-Fn14 inh: inhibitors of TWEAK-Fn14 signaling, primary screen, luciferase reporter cells, uHTS; actives 2% (n = 360,000); inhibition, % at 10 µM; TWEAK-stimulated Fn14 reporter cells, luciferase luminescence, 8 h; in the data active means inhibition above about 50%
Shn3 3UTR inh: reduction of Shn3 3'UTR firefly luciferase signal, primary screen, Schnurri-3 inhibitor project, cell-based, Clone20 osteoblasts, set 2 | Clone20 osteoblast Shn3 3'UTR firefly luciferase, 24 h | inhibition, % at 12.5 µM | actives 0.52% (n = 360,000) | AID 588674, 2011;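 active means mean inhibition of at least 75% with every replicate also reaching 75%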
TROY NFkB inh: inhibitors of TROY-driven NF-kB signaling, primary screen, Q293 LMP1-TROYcd cells, NF-kB luciferase, uHTS. Q293 LMP1-TROYcd NF-kB luciferase reporter, 4 h. actives 0.98% (n = 360,000). AID 1347056, 2019. inhibition, % at 10 µM;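 active means compounds whose plate-normalised and pattern-corrected inhibition of the luciferase reporter signal at the single screening dose is 50% or more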
EBV LMP1 NFkB: EBV LMP1-driven NF-kappaB luciferase reporter inhibitors, primary screen, cell-based, luminescence, single point | LMP1-induced NF-kappaB luciferase reporter cells | inhibition, % at 12.5 µM | actives 0.69% (n = 350,000); in the data active means inhibition above about 41%
Numbers stand for hits; . = inactive; / = not tested or not shown.

SMILES	HIF-2a block	MITF TRPM1 inh	TWEAK-Fn14 inh	Shn3 3UTR inh	TROY NFkB inh	EBV LMP1 NFkB
Cc1cc(-n2c(C)cc(C(=O)CSc3nncn3C)c2C)no1	.	.	.	90	.	.
CCOc1ccc(-n2c(=O)c3sccc3n(CC(=O)NC3CCCCC3)c2=O)cc1	.	.	.	.	.	.
CCCCC[n+]1ccn(C2=C([O-])c3ccccc3C(=O)/C2=N\S(=O)(=O)c2ccc(Cl)cc2)c1	.	78	.	.	.	.
Brc1ccc(-c2ccccc2)cc1	.	.	.	.	.	.
Cc1cccc(CN2CCC(C(=O)Nc3cccc(-c4cccc(F)c4)c3)CC2)n1	.	.	.	.	.	.
NNc1nc2ccccc2c(=O)n1Cc1ccccc1	.	.	74	.	.	.
O=C(NC1CCCC(C(F)(F)F)C1)c1ccc([N+](=O)[O-])o1 (centres undefined)	.	66	.	.	.	.
Cc1oc(-c2cccc(Cl)c2)nc1CS(=O)(=O)CC(=O)NC1CCCC1	.	.	.	.	.	.
COc1ccc(-c2n(CC(=O)OC3CC(C)CCC3C(C)C)c3ccccc3[n+]2C)cc1 (centres undefined)	.	91	80	92	.	.
Oc1[nH]c2ccc(Br)cc2c1N=NC(=S)Nc1ccc(F)cc1	.	.	63	.	.	.
CCn1c(C)c(C)c2cc(C(=O)Nc3cccc(Cl)c3)ccc21	.	.	.	.	.	53
O=C1CC(C(=O)N2CCN(c3ccccc3O)CC2)CN1Cc1ccccc1 (centres undefined)	.	.	.	.	.	.
CCN(CC)c1ccc(/C=N/Nc2nc3ccccc3[nH]2)c(O)c1	.	.	53	.	55	55
CC(C)(C)OC(=O)NCCCC[C@H](NC(=O)c1nc[nH]c1C(=O)NCc1ccc(CNC(=O)OC(C)(C)C)cc1)C(=O)OC(C)(C)C	.	.	.	.	.	.
O=C(NCc1ccccc1)C1CC(=O)N(c2ccc(OCC(=O)N3CCCC3)cc2)C1 (centres undefined)	.	.	.	.	.	.
O=C(NNC(=O)c1ccccn1)c1cccc([N+](=O)[O-])c1	.	.	.	.	.	.
Oc1ccc(-c2nc3ccccc3s2)cc1	.	.	.	.	.	.
Cc1ccccc1-c1cn(-c2ccccc2)c(=S)[nH]1	.	.	.	.	.	.
O=C(NCCc1cn[nH]c1)c1ccc2oc(CCc3ccccc3)nc2c1	.	/	.	.	.	.
CCOc1cc(/C=N\NC(=O)c2ccc(NC(=O)C(C)(C)C)cc2)ccc1OC(=O)c1cccc(C)c1	.	.	86	.	53	.
O=C(COc1ccc(Cl)cc1Cl)NCCN1CCCC1	.	/	.	.	.	.
O=C1[C@H]2[C@@H](c3ccc(C(F)(F)F)cc3)N[C@]3(CCCN(Cc4ccc(F)cc4)C3=O)[C@H]2C(=O)N1Cc1ccccc1	.	/	95.4	.	.	.
Cc1c(/N=C(\[O-])Nc2ccc(Br)cc2)sn[n+]1C	.	/	68	.	.	/
O=C(COC(=O)c1cccc(-n2cnnn2)c1)c1ccc(F)c(F)c1	.	/	.	.	.	.
CCOC(CCn1c(SCC(=O)Nc2cc(C)on2)nc2ccccc2c1=O)OCC	.	.	.	.	.	.
SMILES	HIF-2a block	MITF TRPM1 inh	TWEAK-Fn14 inh	Shn3 3UTR inh	TROY NFkB inh	EBV LMP1 NFkB
CCCS(=O)(=O)NC(=O)C1(C)CCCN(C(=O)c2ccccc2OC)C1 (centres undefined)	.	/	.	.	.	/
Cc1cc(NC(=O)CSc2nc(-c3cccs3)cc(C(F)(F)F)n2)no1	.	.	.	.	.	.
Nc1ccn([C@@H]2O[C@H](CO)[C@@H](O)[C@@H]2O)c(=O)n1	.	.	.	.	.	53
O=C1C=CC(=O)C(CNc2ccc(C(=O)OCc3ccccc3)cc2)=C1	.	65.9	106.8	95.5	.	.
COc1ccc(C(=O)NCCn2cc(SCC(=O)Nc3cc(C)on3)c3ccccc32)cc1OC	.	.	.	.	.	.
COc1ccc(-c2csc3ncnc(Nc4ccc(O)cc4)c23)cc1	.	.	.	.	.	.

Compound activity as filed in PubChem BioAssay.
